PubChem BioAssay

Assays:
[1] = target: Tumor necrosis factor receptor superfamily member 10B (Homo sapiens) (UniProt O14763); assay: caspase-8 TRAIL sensitization, hit retest, confirmation, cell-based, NB7+caspase-8, with/without TRAIL, luminescence panel (AID 651596); conditions: NB7 neuroblastoma + caspase-8, TRAIL sensitization, luminescence viability, with TRAIL, mean of runs, at 10 µM, stronger effect = higher value
[2] = as above; conditions: NB7 neuroblastoma + caspase-8, without TRAIL, luminescence viability, without TRAIL, mean of runs, at 10 µM

Chain of Tumor necrosis factor receptor superfamily member 10B (Homo sapiens) (O14763 whole entry, looked up): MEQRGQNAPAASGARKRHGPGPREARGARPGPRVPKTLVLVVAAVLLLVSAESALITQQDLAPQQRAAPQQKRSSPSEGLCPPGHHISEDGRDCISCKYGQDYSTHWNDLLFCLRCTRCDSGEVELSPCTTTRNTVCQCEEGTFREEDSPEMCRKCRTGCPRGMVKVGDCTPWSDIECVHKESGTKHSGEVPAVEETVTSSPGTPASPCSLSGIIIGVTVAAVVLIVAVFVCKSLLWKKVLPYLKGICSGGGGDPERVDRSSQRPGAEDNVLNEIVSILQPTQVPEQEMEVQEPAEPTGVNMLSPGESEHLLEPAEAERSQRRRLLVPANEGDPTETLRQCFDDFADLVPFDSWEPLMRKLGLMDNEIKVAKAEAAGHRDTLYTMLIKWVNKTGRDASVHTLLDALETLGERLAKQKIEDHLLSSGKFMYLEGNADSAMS

Structure (SMILES) | activity [1] | activity [2]
CCn1nc(C(=O)NCCc2ccc(S(N)(=O)=O)cc2)c2ccccc2c1=O | 16% | 41.1%
CCCCCCCCCCCCCCCC[N+](C)(C)Cc1ccc(F)cc1 | 80.7% | 74.2%
Cc1ccc(-c2nnc(Nc3ccccc3)o2)cc1 | 59.7% | 54.5%
CN(C)c1cccc(/C=C(\C#N)c2ccccc2)c1 | 28.8% | 40.8%
Cc1ccc(C(=O)Nc2ccc3c(c2)CCC3)cc1 | 78.7% | 76.2%
O=C(Nc1ccc(N2CCOCC2)c(F)c1)c1cccs1 | 48.5% | 63.3%
